Records with an inconclusive call do not appear. Activity calls are given as the source filed them. How the source made its calls: active means hit-call score of the fitted dose curve at least 0.9, where 1 is the maximum; inconclusive means response in the unintended direction; inactive means score below 0.9.
Each molecule was assayed against human Chymotrypsin Serine Peptidase, ELANE (gene 1991) (UniProt P08246) (assay: ERF_FR_ENZ_hELANE: Eurofins (ERF) Enzymatic Neutrophil Elastase LeadHunter Assay for human Chymotrypsin Serine Peptidase).
human Chymotrypsin Serine Peptidase, ELANE (gene 1991), sequence (P08246 whole entry, looked up): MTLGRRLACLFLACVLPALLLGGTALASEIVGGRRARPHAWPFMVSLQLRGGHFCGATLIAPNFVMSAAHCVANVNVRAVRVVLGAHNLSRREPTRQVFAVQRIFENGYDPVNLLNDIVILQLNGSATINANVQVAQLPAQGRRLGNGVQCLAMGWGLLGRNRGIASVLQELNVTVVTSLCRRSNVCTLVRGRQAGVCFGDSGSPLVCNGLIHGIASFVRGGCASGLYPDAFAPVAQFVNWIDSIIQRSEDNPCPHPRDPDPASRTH
Experimental: ERF_FR_ENZ_hELANE is a biochemical, single-readout assay that uses extracted gene-proteins in a cell-free assay. Measurements were taken 0.5 hour after chemical dosing in a 96-well plate. See Neutrophil Elastase Human Chymotrypsin Serine Peptidase Enzymatic Assay, Cerep.ERF_FR_ENZ_hELANE is an assay component calculated from the ERF_FR_ENZ_hELANE assay. It is designed to measure enzyme activity using a type of enzyme reporter as detected by absorbance with spectrophotometry technology.Data from the assay component ERF_FR_ENZ_hELANE was analyzed at the assay endpoint, ERF_FR_ENZ_hELANE, in the positive analysis fitting direction relative to DMSO as the negative control and baseline of activity. Using a type of enzyme reporter, loss-of-signal activity can be used to understand changes in enzymatic activity as they relate to gene ELANE. To generalize the intended target to other relatable targets, this assay endpoint is annotated to the protease intended target family, where the subfamily is serine peptidase.
Human cells are incubated for 30 minutes at 37 C with MeOSAAPV-pNa (0.4 mM) as sunstrate and 3',4'dichloroisocoumarin as control inhibitor. Test Sample Requirements: Minimum for 1) Screen: 60 ul of 10 mM stock -OR- 1 mg (pre-weighed) for 10 uM final testing. 2) Dose Response: 90 ul of 10 mM stock -OR- 1 mg (pre-weighed) for a top concentration at 10 uM.

Compound	AC50	outcome
O=C(/C=C/c1ccc(O)cc1)CC(=O)/C=C/c1ccc(O)cc1	8.6 µM (active)	–
COc1cc(CCC(=O)CC(=O)CCc2ccc(O)c(OC)c2)ccc1O	–	inactive
COc1cc(/C=C/C(=O)CC(=O)/C=C/c2ccc(O)c(OC)c2)ccc1O	–	inactive
